Whole data set: some 33,000 sequences, median “E-score (-0.5 to 0.5)” near -0.016, cut for the highest 2% near 0.32. The full list was thinned out, with the highest values kept by preference.
The sequences below were run against T1, Stp1 (UniProt B3LFK1) (assay: PBM E-score (8-mer binding enrichment) (E-score (-0.5 to 0.5)); higher = stronger / more preferred TF binding). Conditions: protein concentration: 200 nM; construct: GST-full length.
T1 sequence: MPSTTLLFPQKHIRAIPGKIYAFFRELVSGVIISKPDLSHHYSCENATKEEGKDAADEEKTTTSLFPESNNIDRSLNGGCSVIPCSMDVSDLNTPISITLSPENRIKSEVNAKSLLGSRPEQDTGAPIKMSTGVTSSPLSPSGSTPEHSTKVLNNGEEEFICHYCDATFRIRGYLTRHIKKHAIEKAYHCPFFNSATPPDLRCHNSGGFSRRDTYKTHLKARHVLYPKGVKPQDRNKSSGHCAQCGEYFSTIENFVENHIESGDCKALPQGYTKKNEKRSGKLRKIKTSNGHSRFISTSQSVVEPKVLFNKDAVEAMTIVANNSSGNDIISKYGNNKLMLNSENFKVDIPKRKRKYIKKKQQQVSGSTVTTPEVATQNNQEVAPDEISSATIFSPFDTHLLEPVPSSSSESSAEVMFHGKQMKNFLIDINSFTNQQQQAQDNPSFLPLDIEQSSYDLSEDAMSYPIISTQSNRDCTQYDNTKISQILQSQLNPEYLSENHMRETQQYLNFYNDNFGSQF
Protocol: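 Universal 'all 10-mer' protein binding microarrays (Agilent AMADID 015681) probed with GST-tagged S. cerevisiae TFs (full-length or DBD) made by in vitro transcription/translation (PURExpress), about 100-200 nM. Bound TF was detected with fluorescent anti-GST. Each ungapped 8-mer (which stands for itself and its reverse complement) is scored by the PBM enrichment score (E-score), a modified Wilcoxon-Mann-Whitney statistic from -0.5 to +0.5, computed with the Universal PBM Analysis Suite. Scale: above 0.35 generally sequence-specific binding.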

Sequence | PBM E-score
ATGACGCC | 0.2
GAGCCGTA | 0.468
CGATGATC | -0.0137
AAGCTGTG | -0.106
CATACGGA | 0.268
AACACGGG | 0.116
GAACGGCA | 0.468
CCCGGCCG | -0.152
GGACTCTA | -0.344
CGGCGCAA | 0.422
AGCAATTA | 0.0484
TCCCGTAA | -0.0808
AGTCTGGC | -0.207
CGCGGCAA | 0.424
AGGCTTGC | -0.31
GAGGCGAA | 0.206
AAAAGGCG | 0.34
CCGCGCGC | 0.381
TTTATAAA | 0.376
CCGCGGAA | 0.183
ATGCCCTA | 0.168
CGGCCAGC | -0.206
ACCGCCAT | 0.0869
CTTAAATC | 0.0764
CCCGCGGA | 0.0756
AGGGGACA | -0.145

Sequence | PBM E-score
GGCGGCAC | 0.446
CCTTGCGC | 0.138
ATGGCATA | 0.226
AGACCATC | -0.131
CGTAAGGA | -0.0941
CGGCGATC | 0.373
AGCGGCCC | -0.00454
CGAGCCTA | -0.0212
GAGCCGAA | 0.232
GTGCCGAA | 0.322
GCAACGGC | 0.411
GGAAACTA | -0.133
ACGGCGCA | 0.482
ACTGGTCA | -0.105
AAGCTACT | -0.0664
ACGGCAGG | 0.343
ACCCAACT | -0.178
AGTTAAGG | -0.0459
AAAAAGCC | 0.34
CGGCAATA | 0.352
CAGCCAGC | -0.244
GCGCGCGA | 0.285
CACATCGG | -0.152
GGGGCACC | 0.0924
AAGTTAGG | 0.0337
ATTTCAAA | 0.134

Sequence | PBM E-score
CCGCGGAG | 0.0416
ATAAACAT | 0.222
CGAGGCGA | 0.289
GGATCTAC | -0.105
ACTGGAAG | -0.2
AGTGCCTA | 0.21
CCTCTACC | -0.24
CATCGCCC | -0.0878
GGCCGCGA | -0.0392
AGAGGTCG | -0.096
TGAGCGAA | 0.0336
TGGACAAA | -0.0269
AAGCGGGT | -0.0561
ATAGAAAT | 0.197
ATACGCCC | -0.157
ACGTCGTG | -0.00714
CCGCCGCG | 0.437
AAGCCGTG | 0.419
ACTGGCTC | -0.267
CGGCCTTA | 0.293
CGCCCGTA | -0.183
AGGCATAG | 0.15
AGAGTGTC | 0.0784
CGTTTATA | 0.331
ACCGAGGC | -0.121
GATACGAC | 0.0153

Sequence | PBM E-score
CCACGCGG | 0.18
CAAGCCCG | -0.0901
CCTGCTCC | 0.0227
GCAGCATA | 0.0149
CCTAAAGC | 0.00183
AGCGCGCG | 0.196
AGGCATCC | -0.0829
GCCGCGAC | 0.282
CCATGAGA | -0.118
CTCGGCGA | 0.123
ATCTCTTG | -0.137
CCGCGCCG | 0.462
ATCGCCGG | 0.192
CCCGTCCA | -0.00501
CGGCAACA | 0.368
GCAACCTA | 0.081
ATATCTAA | 0.0738
AGGCGAGA | -0.0565
GAAACCTA | -0.22
AAGAGCCT | 0.134
GCGCCCCC | -0.129
GCGGCCGC | 0.373
GCCGCCGA | 0.316
CCTCTCTA | -0.212
CGCCCCGC | 0.221
ATACGGCA | 0.483

Sequence | PBM E-score
AATCGCCT | 0.302
ACTACTGA | -0.0374
ACTAACAT | 0.0936
CAGGCACA | -0.259
CCGCGGCC | 0.325
TGGGCACA | 0.135
CGCGCTGC | 0.122
CTTGCCGC | 0.309
GACGGCTA | 0.235
AGGGTAAC | -0.165
AAGAGCCA | 0.103
CCGCGGCG | 0.435
CCCCGTAA | -0.0389
CCATACGC | 0.0591
CTACGGCA | 0.473
CTAGACGA | 0.105
TTCGGCAA | 0.088
GGGCGATA | -0.147
CGCCGCTC | 0.434
AAGCACGG | 0.295
AAGCGGCC | 0.282
GTGTGTTA | 0.029
ATCGGCAG | -0.00845
ACTCAAGA | -0.0476
CTACCCCA | -0.114
ATGCCGAC | 0.0658

Sequence | PBM E-score
CGCATTAC | -0.0452
AAGCGCTT | 0.0783
GGACGGCA | 0.441
AAGCACCC | -0.224
AAAGGGAC | -0.055
ACTACGGC | 0.359
CCTCCTCG | -0.21
CGTGCCTC | 0.398
GAACGGGA | -0.0828
CCGCACCA | 0.237
ATGGCTAG | 0.0312
ATGCACTC | -0.0521
GCGCCTCC | 0.293
GACCTTTA | -0.0597
AGTTGATG | -0.0271
TAAATCAA | 0.0833
ACGGAGCT | 0.087
AACTCTAC | -0.212
GGCCGCAC | 0.289
AAAGCGGC | 0.366
GGCCGTAC | 0.424
CGGCAGAC | 0.0714
AGGCCGCG | 0.244
CAGCGAAA | -0.0495
CCGTGCCC | 0.365
CGTGCGAC | 0.0732

Sequence | PBM E-score
CGTGCGGA | 0.3
ATTCCGTA | 0.106
AGGCACGC | 0.209
CCTTTCCG | 0.0145
ATATCGAG | 0.123
CCCTGCCG | 0.161
AGGCACAC | 0.0169
AGCGCTGA | -0.0259
GTCGCAAC | -0.0752
CCGGCAAA | 0.116
GCATTTCC | 0.146
AGGCGTCG | 0.253
ATTCAAAC | 0.11
AGCACAAA | 0.206
AGTTCAAT | -0.0607
AACGGCGG | 0.378
GCGGCAGC | 0.334
AGAGGCAA | 0.0357
AGTTGGGG | -0.209
AGGCTCTA | 0.15
CAGCATCC | -0.252
GAAACGAC | 0.0801
ACCGTGGG | -0.27
ACCGTCCC | -0.184
CTCGTGCC | 0.294
AGCGCCGA | 0.321

Sequence | PBM E-score
GGGCCTCA | -0.0568
CGCGGAAC | 0.383
AGCGCCAC | 0.13
CTTCAGAC | -0.00198
ATCTTTGC | 0.262
TACTAGGA | -0.15
AAGTAAGG | -0.0479
AATGCCGC | 0.465
AGTTTGTC | -0.0407
CAACCAGG | -0.196
CTGCTTAC | -0.0697
CCTACCTA | -0.0899
CATAAGGC | 0.344
CCCAATCA | -0.0533
GAGCGGAA | 0.141
AAGGCGGT | 0.105
TCGTGCCA | 0.177
ACCGGCTA | -0.0689
ATGCGGAA | 0.164
ACGCGGCT | 0.446
ACTGCGGG | -0.153
ATGCGCCA | 0.0976
AGGCGTTA | 0.236
ACCCGTGG | -0.0825
AGGGCGAG | -0.12
ACTTATCC | -0.0589

Sequence | PBM E-score
GACGCTCA | -0.136
CACGGCCG | 0.338
ACGCCTCG | 0.381
GAGAAGCC | -0.0953
AAGGCACG | 0.397
ATCGGCAA | 0.106
GTAGAGTA | 0.0935
CCAGCGCC | 0.235
AAACCGGG | -0.195
AGTACTTG | 0.142
CTCACGGA | 0.0462
ATAATGCC | 0.325
ATGAGGTG | -0.0679
ACAGCCGT | 0.354
CACGGCTC | 0.469
CCACGGCC | 0.185
CAGTCTGG | -0.218
GCCGTCCC | 0.378
CCTCCATA | 0.0205

From the supplement of paper PMC3334620
